Where “and” joins values, the source holds several entries; their conditions need not be identical. Equal entries are not always repeated. Among all 5,500 compounds or so, about 2,000 (36%) were called active. About 18% were inconclusive and are not listed. No stated cut-off is given here; in the data, active means normalized growth mostly below about 0.91 (no sharp cut-off); inconclusive means no clear call, values can overlap the other calls; inactive means mostly above about 0.92. Some of the results follow.
Experiment: chemical genetic growth profiling, strain panel (AID 1159580);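 further: tested at 20 µM; growth read once vehicle control cultures reached saturation at 30 °C; 1 = growth at the plate median or of vehicle wells; lower values mean less growth of the strain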
Conditions: S. cerevisiae deletion strains, growth OD

Measured: normalized growth

O=C(O)c1cc(=O)c2c(OCC(O)COc3cccc4oc(C(=O)O)cc(=O)c34)cccc2o1
inactive: locus YAL013W, strain DEP1, hits give low values 1.01 | locus YAL021C, strain ccr4, hits give low values 0.964 | locus YAL026C, strain drs2, hits give low values 1.01 | locus YAL030W, strain snc1, hits give low values 0.996 | locus YBL061C, strain skt5, hits give low values 0.977 | locus YBR009C, strain hhf1, hits give low values 0.994 | locus YBR021W, strain FUR4, hits give low values 1.01 | locus YBR023C, strain chs3, hits give low values 0.992 | locus YBR171W, strain sec66, hits give low values 0.96 | locus YBR229C, strain ROT2, hits give low values 1.01 | locus YBR231C, strain swc5, hits give low values 0.963 | locus YBR279W, strain paf1, hits give low values 0.995 | locus YCL011C, strain gbp2, hits give low values 1 | locus YCL016C, strain dcc1, hits give low values 1.02 | locus YCL029C, strain bik1, hits give low values 1.02 | locus YCL061C, strain MRC1, hits give low values 0.983 | locus YCL069W, strain vba3, hits give low values 0.977 | locus YCR088W, strain abp1, hits give low values 0.974 | locus YDL005C, strain med2, hits give low values 0.974 | locus YDL035C, strain GPR1, hits give low values 1.01 | locus YDL040C, strain nat1, hits give low values 0.964 | locus YDL074C, strain BRE1, hits give low values 1.01 | locus YDL101C, strain DUN1, hits give low values 1.01 | locus YDL185W, strain tfp1, hits give low values 1.03 | locus YDL192W, strain arf1, hits give low values 1.02 | locus YDR001C, strain nth1, hits give low values 0.971 | locus YDR069C, strain doa4, hits give low values 0.971 | locus YDR101C, strain arx1, hits give low values 1.03 | locus YDR137W, strain rgp1, hits give low values 0.973 | locus YDR159W, strain sac3, hits give low values 0.926 | locus YDR162C, strain NBP2, hits give low values 1.01 | locus YDR195W, strain ref2 0.896 | locus YDR297W, strain sur2, hits give low values 0.987 | locus YDR318W, strain mcm21, hits give low values 1.02 | locus YDR334W, strain swr1, hits give low values 0.969 | locus YDR335W, strain msn5, hits give low values 0.967 | locus YDR388W, hits give low values 1.02 | locus YDR392W, strain spt3, hits give low values 1.03 | locus YDR502C, strain sam2, hits give low values 1 | locus YEL003W, strain gim4, hits give low values 0.955 | locus YEL037C, strain rad23, hits give low values 0.955 | locus YEL061C, strain CIN8 (second series), hits give low values 0.964 | locus YEL061C, strain CIN8, hits give low values 1.01 | locus YER015W, strain faa2, hits give low values 0.99 | locus YER016W, strain bim1, hits give low values 0.996 | locus YER110C, hits give low values 1.03 | locus YER111C, strain swi4, hits give low values 0.972 | locus YER155C, strain BEM2 (second series), hits give low values 0.935 | locus YER155C, strain BEM2, hits give low values 1.01 | locus YER167W, strain BCK2, hits give low values 1.01 | locus YFR010W, strain ubp6, hits give low values 0.969 | locus YGL078C, strain dbp3, hits give low values 1.01 | locus YGL086W, strain mad1, hits give low values 1 | locus YGL167C, strain pmr1, hits give low values 0.96 | locus YGL173C, strain kem1, hits give low values 0.959 | locus YGL227W, strain vid30, hits give low values 0.977 | locus YGL240W, strain doc1, hits give low values 0.959 | locus YGL248W, strain PDE1, hits give low values 1.01 | locus YGL253W, strain hxk2, hits give low values 0.983 | locus YGR135W, strain pre9, hits give low values 1.02 | locus YGR229C, strain SMI1, hits give low values 1.02 | locus YGR252W, strain gcn5, hits give low values 1.03 | locus YHR013C, strain ard1, hits give low values 0.979 | locus YHR027C, strain rpn1, hits give low values 0.989 | locus YHR030C, strain SLT2, hits give low values 1.01 and 1 | locus YHR079C, strain IRE1 (second series), hits give low values 1.03 | locus YHR079C, strain IRE1, hits give low values 1 | locus YHR094C, strain hxt1, hits give low values 1.02 | locus YHR129C, strain ARP1, hits give low values 1.01 | locus YHR142W, strain chs7, hits give low values 0.966 | locus YHR200W, strain rpn10, hits give low values 1.02 | locus YIL066C, strain RNR3, hits give low values 1.01 | locus YIL073C, strain SPO22, hits give low values 1.06 | locus YIL125W, strain kgd1, hits give low values 1.02 | locus YIR030C, strain dcg1, hits give low values 1.03 | locus YJL092W, strain hpr5, hits give low values 0.978 | locus YJL095W, strain BCK1 (second series), hits give low values 0.974 | locus YJL095W, strain BCK1, hits give low values 1.02 and 0.989 | locus YJL115W, strain asf1, hits give low values 0.967 | locus YJL129C, strain trk1, hits give low values 0.931 | locus YJL134W, strain LCB3, hits give low values 1.01 | locus YJL154C, strain vps35, hits give low values 0.962 | locus YJL164C, strain tpk1, hits give low values 1 | locus YJL166W, strain qcr8, hits give low values 0.953 | locus YJL168C, strain set2, hits give low values 1.02 | locus YJL187C, strain SWE1 (second series), hits give low values 1.02 | locus YJR043C, strain POL32, hits give low values 0.998 | locus YJR066W, strain TOR1, hits give low values 0.992 | locus YJR075W, strain HOC1, hits give low values 1.01
